Results reported in PubChem BioAssay AID1813 (Broad Institute, 2009).
The whole screen tested about 300,000 compounds, of which about 2,500 (0.83%) were called active. Rule as the data show it: active = inhibition above about 60%; inconclusive = no clear call, values can overlap the other calls; inactive = below that. Only a selection was taken, and actives are over-represented in it overall.

Experiment: MLPCN primary screen, SNCA 5' untranslated region (AID 1813);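 also: H4 neuroglioblastoma cells stably carrying SNCA 5'UTR luciferase fusion; 0% = DMSO wells and 100% = positive control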
Details: alpha-synuclein 5'UTR reporter, inhibitor activity; stronger effect = higher value; tested at 7.5 µM

SMILES | inhibition
CCCCN(C)CCNC(=O)CSCc1ccc(C)cc1 | 0.318% (inactive)
O=C(/C=C/c1cccc([N+](=O)[O-])c1)N1CCN(Cc2ccccc2)CC1 | -15.7% (inactive)
CC(=O)Nc1nc2ccccc2n1Cc1ccc(C)cc1 | 48.2% (inactive)
O=C1C(=O)N(CCCO)C(c2ccccc2)/C1=C(\O)c1ccc(Br)cc1 (stereo unspecified) | 4.06% (inactive)
Cc1ccc2[nH]c(=O)c(CN(C)S(=O)(=O)c3cccc4nonc34)cc2c1 | -5.89% (inactive)
O=C(OCC(=O)c1cccs1)C1=COCCO1 | -103% (inactive)
Nc1nonc1-c1nc2ccccc2n1Cc1ccc(F)cc1 | 49% (inactive)
CCOc1ccc2c(c1)c(=O)c(S(=O)(=O)c1ccc(C)cc1)cn2CC | 13% (inactive)
CCN(CC)CCOc1ccc2c(c1)C(=NNC(=O)c1ccccn1)c1cc(OCCN(CC)CC)ccc1-2 | 109% (active)
Cc1cc(N/N=C\c2ccc(Br)cc2)nc(-n2nc(C)cc2C)n1 | 25% (inactive)
CCOc1ccc(S(=O)(=O)N/N=C(\C)c2ccc(Cl)c(Cl)c2Cl)cc1 | 2.56% (inactive)
COC(=O)C1=C(C)N(c2ccc(C)cc2)/C(=C/c2ccc(O)cc2)C1=O | -12.4% (inactive)
COc1ccc(CC(=O)NC(C)CCc2ccccc2)cc1 (stereo unspecified) | 1.27% (inactive)
O=C(c1ccc(Cl)cc1)N1N=C(c2ccccn2)CC1(O)C(F)(F)F (stereo unspecified) | 68.6% (active)
CSc1nc(N(C)NC(=O)c2cccc(C)c2)c2ccccc2n1 | 114% (active)
COc1ccccc1OC(C)C(=O)Nc1ccc(S(=O)(=O)Nc2nccs2)cc1 (stereo unspecified) | 8.93% (inactive)
Cc1cccn2c(=O)c3cc(C(=O)NCCN4CCOCC4)c(=N)n(Cc4cccnc4)c3nc12 | 97% (active)
CC(N)C12CC3CC(CC(O)(C3)C1)C2 (stereo unspecified) | 11.6% (inactive)
COc1ccc(NC(=O)Cn2ncn3c(cc4ccccc43)c2=O)c(OC)c1OC | 30% (inactive)
Cc1ccc(/C=C2\CCn3c2nc2cc(C(=O)O)ccc2c3=O)c(C)c1 | -20% (inactive)
COc1ccc(/C=C2\SC(=S)N(CCC(=O)Nc3ccccn3)C2=O)cc1OC | 28.8% (inactive)

SMILES | inhibition
COc1ccc(C(=O)CC(=O)C(=O)Nc2cc([N+](=O)[O-])ccc2OC)cc1 | -25.8% (inactive)
COc1ccc(NC(=O)CSc2ccc(-c3ccco3)nn2)c(OC)c1 | 7.22% (inactive)
Clc1ccc(-c2cc(-c3ccccn3)on2)c(Cl)c1 | 108% (active)
Cc1ccc2nc(SC(C)C(=O)NCc3ccco3)[nH]c2c1 (stereo unspecified) | 30% (inactive)
C/C(=N\NC(=O)c1ccccc1F)c1ccccn1 | 83% (active)
COc1cc(N=Cc2c(O)[nH]c3ccccc23)cc(OC)c1OC | 81% (active)
CCOC(=O)C1C(=O)NCC1c1ccccc1 (stereo unspecified) | -12.2% (inactive)
COc1ccc(Cc2nnc(NC(=O)c3ccc(OC)cc3OC)s2)cc1 | -62.4% (inactive)
Cc1ccc(-c2nc(-c3ccncc3)no2)c(C)c1 | -108% (inactive)
CC(C)n1c(CN2CCN(Cc3ccccc3)CC2)nc2ccccc21 | 9.23% (inactive)
O=C1CCCN2N=C(SCC(=O)Nc3ccc(Br)cc3)SC2=N1 | 10.7% (inactive)
C/C(=N\NC(=O)Cc1ccc(Br)cc1)c1cccnc1 | 30.5% (inactive)
COc1cc2c(cc1OC)C(c1ccncc1)CC(=O)N2 (stereo unspecified) | 21.6% (inactive)
COc1ccc(-n2nnnc2SCc2nc(N)nc(N3CCOCC3)n2)cc1 | 13.4% (inactive)
Brc1ccc2nc(N3CCCC3)sc2c1 | -105% (inactive)
N#Cc1cnn2cc(CCN3CCOCC3)c(-c3ccc(F)cc3)nc12 | 17% (inactive)
Cc1oc2nc(SCC(=O)Nc3ccc(S(N)(=O)=O)cc3)nc(NC(=O)c3ccccc3)c2c1C | -1.45% (inactive)
CCOc1ccc(NC(=O)c2ccc(NC(=O)COC(=O)c3ccc(NC(=O)CC#N)cc3)cc2)cc1 | -88.1% (inactive)
C/C(=N\Nc1nc2ccccc2[nH]1)c1cccs1 | -116% (inactive)
O=C(C1CC1)N1N=C(c2ccc(Br)cc2)CC1(O)C(F)(F)F (stereo unspecified) | -12.3% (inactive)
O=c1c2ccccc2nc2n1C1(CCCCC1)Cc1ccccc1-2 | 0.0175% (inactive)

SMILES | inhibition
S=C(c1ccccc1)N1CCCC1 | 4.96% (inactive)
COc1cccc(/C=C2\C=C(c3ccc(C)cc3)OC2=O)c1OC(C)=O | -65.8% (inactive)
C/C(=N\NC(=O)Cc1ccc(F)cc1)c1ccc(F)cc1 | 20.6% (inactive)
COC(=O)C1=C(C)NC(=O)CC1c1ccccc1OC (stereo unspecified) | 2.02% (inactive)
CCOC(=O)c1ccc(NNC(C)=O)c([N+](=O)[O-])c1 | -28% (inactive)
CCOC(=O)C(C)Oc1cccc2c(=O)n(CC(=O)NCCc3ccc(OC)c(OC)c3)ccc12 (stereo unspecified) | 12.9% (inactive)
Cc1ccc(C(=O)O)cc1NC(=O)c1ccc(Cn2nc(C)c(Cl)c2C)o1 | -17.2% (inactive)
Cc1ccc(S(=O)(=O)N/N=C(\c2ccccc2)C2CC2)cc1 | -11.6% (inactive)
COc1ccc(C(=O)c2c3ccc([N+](=O)[O-])cc3[n+]([O-])n2CCCN)cc1 | 63.1% (active)
COc1cc2ccccc2cc1C(=O)Nc1nc(C)c(C(C)=O)s1 | -106% (inactive)
CC(=O)NNC(=O)c1csc(Cc2c(Cl)sc3ccc(Cl)cc23)n1 | 67.1% (active)
C/C(=N\NC(=O)Cc1ccc(Cl)cc1)c1ccccn1 | 85.6% (active)
Cc1ccc(NC(=O)Cn2nnc(C(=O)NCc3ccco3)c2N)c(C)c1 | -2.22% (inactive)
Cc1c(NC(=O)c2c([N+](=O)[O-])cnn2C)c(=O)n(-c2ccccc2)n1C | 3.28% (inactive)
O=C(CNC(=O)Cc1ccccc1)NCC(=O)OCC(=O)c1ccccc1Cl | -27.1% (inactive)
COc1ccccc1NC(=O)C1=C(C)Nc2nc3ccccc3n2C1c1cccs1 (stereo unspecified) | 106% (active)
CCn1c(-c2cccnc2Cl)nc2cc(C)c(C)cc21 | 24.4% (inactive)
CC(Sc1nnc(COc2ccccc2)n1-c1ccccc1)C(=O)O (stereo unspecified) | -1.97% (inactive)
COc1ccc(-c2cn(-c3ccc(OC)cc3)c(=S)[nH]2)cc1 | -129% (inactive)
